Experimental data taken from PubChem BioAssay (NCATS).
Where “and” joins values, the source holds several entries; their conditions need not be identical. Equal values may be shown once. Records with an inconclusive call do not appear. A call without a number means that no potency is given here. Values without a mark were called inactive. Calls of active or inactive are those of the source. Unless noted, calls follow the shape of the dose curve; as a rule, active = well fitted curve in the direction sought with a large enough effect; inconclusive = small, poorly fitted or top-dose-only effect, or another doubt; inactive = no such curve, though single readings can be large; an effect the other way counts as inactive or inconclusive. Bridge positions count the residues as written; N and C are the ends. Square brackets hold non-standard residues; d marks the D form. Peptide text beside a SMILES is read from it. * marks the point of attachment. Octanoyl(6-Me) = CCC(C)CCCCC(=O)*; Dab = NCC[CH](N)C(=O)O

Key:
[1] = S16 Schwann cell PMP22 intronic element beta-lactamase assay (AID 624044; calls by dose curve; also: nearly all actives have a fitted effect of over 15% in size; also: potency is read from the fitted curve at half-maximal effect)
Method in brief: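 Beta-lactamase reporter under a PMP22 intronic regulatory element in stable S16 rat Schwann cells; 24 h compound exposure. 460 nm blue signal normalized between DMSO (0%) and potassium clavulanate, with 535 nm FRET tracking viability; curves classed by r2 and response.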

7G8 = test: qHTS profiling for inhibitors of Plasmodium falciparum proliferation (AID 504749); also: nearly all actives have a fitted effect of over 60% in size; also: potency is read from the fitted curve at half-maximal effect; settings: P. falciparum in erythrocytes, SYBR Green DNA, 72 h; series mostly up to 28.7 µM
Method in brief: (§1)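 Quantitative HTS: compounds pinned into medium, infected erythrocytes added (0.3% parasitemia, 2.5% hematocrit), 72 h culture at 37 C under 5% CO2. Saponin/Triton lysis with SYBR Green I, overnight RT, then fluorescence read.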

CP252 = test: as above; settings: P. falciparum in erythrocytes, SYBR Green DNA, 72 h; series mostly up to 28.7 µM
Method in brief: as §1

CP268 = test: as above; settings: P. falciparum in erythrocytes, SYBR Green DNA, 72 h; series mostly up to 28.7 µM
Method in brief: as §1

CP305 = test: as above; settings: P. falciparum in erythrocytes, SYBR Green DNA, 72 h; series mostly up to 28.7 µM
Method in brief: as §1

CP315 = test: as above; settings: P. falciparum in erythrocytes, SYBR Green DNA, 72 h; series mostly up to 28.7 µM
Method in brief: as §1

CP329 = test: as above; settings: P. falciparum in erythrocytes, SYBR Green DNA, 72 h; series mostly up to 28.7 µM
Method in brief: as §1

DIV17 = test: as above; settings: P. falciparum in erythrocytes, SYBR Green DNA, 72 h; series mostly up to 28.7 µM
Method in brief: as §1

ECU = test: as above; settings: P. falciparum in erythrocytes, SYBR Green DNA, 72 h; series mostly up to 28.7 µM
Method in brief: as §1

FAB9 = test: as above; settings: P. falciparum in erythrocytes, SYBR Green DNA, 72 h; series mostly up to 28.7 µM
Method in brief: as §1

HB3 = test: as above; settings: P. falciparum in erythrocytes, SYBR Green DNA, 72 h; series mostly up to 28.7 µM
Method in brief: as §1

P94_40 = test: as above; settings: P. falciparum in erythrocytes, SYBR Green DNA, 72 h; series mostly up to 28.7 µM
Method in brief: as §1

PC49 = test: as above; settings: P. falciparum in erythrocytes, SYBR Green DNA, 72 h; series mostly up to 28.7 µM
Method in brief: as §1

TAB109 = test: as above; settings: P. falciparum in erythrocytes, SYBR Green DNA, 72 h; series mostly up to 28.7 µM
Method in brief: as §1

[2] = Cell Viability - LYMP2-009 (AID 968);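 also: cells exposed to compound for 24 h at 37 °C; nearly all actives have a fitted effect of over 55% in size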
[3] = Cell Viability - LYMP2-008 (AID 980);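 also: cells exposed to compound for 24 h at 37 °C; nearly all actives have a fitted effect of over 60% in size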
Method in brief: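 Cells seeded at 2500/well and rested 5 hr at 37 C; compounds added over a concentration range and incubated 24 hr at 37 C; CellTiter-Glo added, 30 min at room temperature; luminescence read and AC50 fitted with Hill model.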

[4] = target: Glucocorticoid receptor (Homo sapiens) (UniProt P04150); test: qHTS assay for small molecule agonists of glucocorticoid receptor signaling (AID 588532; active = well fitted curve in the direction sought with a large enough effect in the signal ratio, with a control signal flat; the % refers to the signal ratio); settings: HeLa MMTV-bla, beta-lactamase ratio, agonist, 18 h; active compounds read high; percent of dexamethasone control, DMSO zero
Glucocorticoid receptor (Homo sapiens), sequence (P04150 whole entry, looked up): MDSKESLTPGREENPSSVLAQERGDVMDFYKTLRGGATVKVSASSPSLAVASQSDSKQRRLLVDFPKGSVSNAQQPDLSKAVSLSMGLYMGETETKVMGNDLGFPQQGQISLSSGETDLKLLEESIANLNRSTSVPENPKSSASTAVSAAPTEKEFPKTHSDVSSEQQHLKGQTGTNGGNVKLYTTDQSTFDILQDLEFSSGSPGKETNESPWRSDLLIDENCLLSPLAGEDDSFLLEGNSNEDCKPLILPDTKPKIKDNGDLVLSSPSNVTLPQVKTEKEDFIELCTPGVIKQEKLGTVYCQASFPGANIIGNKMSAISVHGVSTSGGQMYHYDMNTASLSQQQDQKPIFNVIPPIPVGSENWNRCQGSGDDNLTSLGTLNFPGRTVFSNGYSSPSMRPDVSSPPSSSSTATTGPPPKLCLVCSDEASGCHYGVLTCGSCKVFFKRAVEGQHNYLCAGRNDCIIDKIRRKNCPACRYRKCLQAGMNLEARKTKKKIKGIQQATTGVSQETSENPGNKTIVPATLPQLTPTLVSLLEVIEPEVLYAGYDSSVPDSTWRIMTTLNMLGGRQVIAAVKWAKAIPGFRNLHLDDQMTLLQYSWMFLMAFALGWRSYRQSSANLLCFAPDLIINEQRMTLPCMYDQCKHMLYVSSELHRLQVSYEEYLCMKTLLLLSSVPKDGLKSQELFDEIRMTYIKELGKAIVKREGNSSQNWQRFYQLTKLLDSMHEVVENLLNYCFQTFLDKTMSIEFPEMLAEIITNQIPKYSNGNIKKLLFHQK
Method in brief: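 Titration series, up to 92 uM, applied to GRE-bla HeLa cells for 18 h at 37 C. Detection by CCF4 FRET substrate after 2 h at RT.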

[5] = qHTS assay for small molecule disruptors of the mitochondrial membrane potential - 1 hr assay (AID 651754; calls by dose curve; also: nearly all actives have a fitted effect of over 35% in size; also: potency is read from the fitted curve at half-maximal effect)
Method in brief: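 Loss of mitochondrial potential shifts the cationic dye from red mitochondrial aggregates to green cytoplasmic monomers. Cells (HepG2) are treated with compound for 1 hr before a 30 min dye incubation at 37C.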

PAD = test: qHTS profiling for inhibitors of Plasmodium falciparum proliferation (AID 504749); also: nearly all actives have a fitted effect of over 60% in size; also: potency is read from the fitted curve at half-maximal effect; settings: P. falciparum in erythrocytes, SYBR Green DNA, 72 h; series mostly up to 28.7 µM
Method in brief: as §1

[6] = MultiTox-Fluor Cytotoxicity Assay - LYMP1-001 - Live Cells (AID 947)

With `CCC(C)CCCCC(=O)NC(CCN)C(=O)NC(C(=O)NC(CCN)C(=O)NC1CCNC(=O)C(C(C)O)NC(=O)C(CCN)NC(=O)C(CCN)NC(=O)C(CC(C)C)NC(=O)C(Cc2ccccc2)NC(=O)C(CCN)NC1=O)C(C)O` (stereo not drawn) ({Octanoyl(6-Me)}-[Dab]T[Dab][Dab][Dab]FL[Dab][Dab]T; lactam 4-C; configuration not given here) the Potency [1] was “inactive”, the Potency (7G8) was “inactive” and the Potency (CP252) was “inactive”. The Potency (CP268) was “inactive”, the Potency (CP305) was “inactive” and the Potency (CP315) was “inactive”. For the same compound, the Potency (CP329) was “inactive”, the Potency (DIV17) was “inactive” and the Potency (ECU) was “inactive”. The Potency (FAB9) was “inactive”, the Potency (HB3) was “inactive” and the Potency (P94_40) was “inactive”. The Potency (PC49) was “inactive” and the Potency (TAB109) was “inactive”.
For `c1ccc2scnc2c1`, the Potency [2] was “inactive”, the Potency [3] was “inactive” and the activation [4] was -6.61%. The Potency [5] was “inactive”.
With `CC(C)(CO)C(O)C(=O)NCCCC(=O)O` (stereo not drawn) the Potency [1] was “inactive”, the Potency (FAB9) was “inactive” and the Potency (HB3) was “inactive”. The Potency (PAD) was “inactive” and the Potency (PC49) was “inactive”.
In the case of `O=C(O)c1ccccc1C(c1ccc(O)cc1)c1ccc(O)cc1`, the Potency [6] is reported as “inactive”, the Potency [2] is reported as “inactive” and the Potency [3] is reported as “inactive”. For the same compound, the activation [4] was -2.81% and -6.49%.
In the case of `Nc1nc(Cl)nc2c1ncn2C1CC(O)C(CO)O1` (stereo not drawn), the Potency [1] is reported as 3.55 µM (active), the Potency (CP268) is reported as “inactive” and the Potency (CP305) is reported as “inactive”. The Potency (CP315) was “inactive”, the Potency (CP329) was “inactive” and the Potency (DIV17) was “inactive”.
In the case of `CO[C@@H]1[C@@H](OC2OC(C)C(OC3CC(C)(O)C(OC(=O)CC(C)C)C(C)O3)C(N(C)C)C2O)[C@@H](CC=O)C[C@@H](C)C(=O)/C=C\C2O[C@H]2C[C@@H](C)OC(=O)C[C@H]1OC(C)=O` (stereo partly drawn), the Potency [1] is reported as “inactive”, the Potency (7G8) is reported as 8.91 µM (active) and the Potency (CP252) is reported as 5.01 µM (active). For the same compound, the Potency (CP268) was 8.49 µM (active), the Potency (DIV17) was 10.7 µM (active) and the Potency (ECU) was 8.91 µM (active). The Potency (FAB9) was “inactive”, the Potency (HB3) was 11.2 µM (active) and the Potency (P94_40) was 8.91 µM (active). For the same compound, the Potency (PAD) was 11.2 µM (active), the Potency (PC49) was “inactive” and the Potency (TAB109) was 3.98 µM (active).
In the case of `COc1c2ccoc2cc2oc(=O)ccc12`, the Potency [6] is reported as “inactive”, the Potency [2] is reported as “inactive” and the Potency [3] is reported as “inactive”. The activation [4] was 3.88% and the Potency [5] was “inactive”.
For `S=C1NC=NC2N=CNC12` (stereo not drawn), the Potency [6] was “inactive”, the Potency [1] was 17.8 µM (active) and the Potency [5] was “inactive”. The Potency (CP252) was “inactive”, the Potency (ECU) was “inactive” and the Potency (FAB9) was “inactive”. For the same compound, the Potency (HB3) was “inactive”, the Potency (P94_40) was “inactive” and the Potency (PAD) was “inactive”. The Potency (PC49) was “inactive” and the Potency (TAB109) was “inactive”.
For `Cc1ccc(N)c([N+](=O)[O-])c1`, the Potency [2] was “inactive”, the Potency [3] was “inactive” and the activation [4] was 2.77% and 13.2%. For the same compound, the Potency [5] was “inactive”.
With `CC(=O)OC/C=C(\C)CCC=C(C)C` the Potency [6] was “inactive”, the Potency [2] was “inactive” and the Potency [3] was “inactive”. For the same compound, the activation [4] was 3.31% and -2.94% and the Potency [5] was “inactive”.
For `CCCCOCCO`, the Potency [6] was “inactive”, the Potency [2] was “inactive” and the Potency [3] was “inactive”. For the same compound, the activation [4] was -3.83% and -1.18% and the Potency [5] was “inactive”.
With `CN1CC[C@H](CN2c3ccccc3Sc3ccccc32)C1` the Potency [1] was “inactive”, the Potency (7G8) was 1.41 µM (active) and the Potency (CP252) was 11.2 µM (active). The Potency (CP268) was 15.1 µM (active), the Potency (CP305) was 15.1 µM (active) and the Potency (CP315) was “inactive”. The Potency (CP329) was “inactive”, the Potency (DIV17) was 5.36 µM (active) and the Potency (ECU) was 11.2 µM (active). The Potency (P94_40) was 8.91 µM (active), the Potency (PAD) was 8.91 µM (active) and the Potency (TAB109) was 11.2 µM (active).
In the case of `O=C1c2ccccc2C(=O)C1c1ccc2ccccc2n1`, the Potency [6] is reported as “inactive”, the activation [4] is reported as -2.81% and -4.97% and the Potency [5] is reported as 0.944 µM (active).
In the case of `CCC(O)OC(O)CC` (stereo not drawn), the Potency [6] is reported as “inactive”, the Potency [2] is reported as “inactive” and the Potency [3] is reported as “inactive”. For the same compound, the activation [4] was 1.96% and -2.19% and -0.591% and the Potency [5] was “inactive”.
In the case of `CC1=CC(C)(C)Nc2ccccc21`, the Potency [6] is reported as “inactive”, the Potency [2] is reported as “inactive” and the Potency [3] is reported as “inactive”. The Potency [5] was “inactive”.
With `CN(C)CCCCCCN(C)C` the Potency [6] was “inactive”, the Potency [2] was “inactive” and the Potency [3] was “inactive”. For the same compound, the Potency [1] was “inactive”, the Potency [5] was “inactive” and the Potency (7G8) was “inactive”. The Potency (CP252) was “inactive”, the Potency (CP268) was “inactive” and the Potency (CP305) was “inactive”. For the same compound, the Potency (CP315) was “inactive”, the Potency (CP329) was “inactive” and the Potency (DIV17) was “inactive”. The Potency (ECU) was “inactive”, the Potency (FAB9) was “inactive” and the Potency (HB3) was “inactive”. The Potency (P94_40) was “inactive”, the Potency (PAD) was “inactive” and the Potency (PC49) was “inactive”. For the same compound, the Potency (TAB109) was “inactive”.
